The values below come from PubChem BioAssay (Tox21).

Assay [1] in a line: qHTS assay to identify small molecule antagonists of the glucocorticoid receptor (GR) signaling pathway - cell viability counter screen (AID 720693; also: nearly all actives have a fitted effect of over 55% in size; also: potency is read from the fitted curve at half-maximal effect). (qHTS replaces the single test concentration by a dilution series.)
Assay [2] in a line: qHTS assay for identifying genotoxic compounds that show differential cytotoxicity against isogenic chicken DT40 cell lines with known DNA damage response pathways - wild type cell line (AID 743012). Also: nearly all actives have a fitted effect of over 60% in size. Also: potency is read from the fitted curve at half-maximal effect. The method, boiled down:
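Cells (DT40 wild type, 300/well) are treated with DMSO-dissolved compounds after a ~0.5 h pre-incubation and kept 40 h at 37 C/5% CO2. Viability is then measured by CellTiter-Glo luminescence following 30 min at room temperature.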

A short description of assay [3]: qHTS assay for identifying genotoxic compounds that show differential cytotoxicity against isogenic chicken DT40 cell lines with known DNA damage response pathways - Rev3 mutant cell line (AID 743014). Also: nearly all actives have a fitted effect of over 55% in size. Also: potency is read from the fitted curve at half-maximal effect.
The nature of assay [4]: qHTS assay for identifying genotoxic compounds that show differential cytotoxicity against isogenic chicken DT40 cell lines with known DNA damage response pathways - Rad54/Ku70 mutant cell line (AID 743015). Also: nearly all actives have a fitted effect of over 60% in size. Also: potency is read from the fitted curve at half-maximal effect.
Assay [5] in a line: qHTS assay to identify small molecule antagonists of the androgen receptor (AR) signaling pathway - cell viability counter screen (AID 743033; also: nearly all actives have a fitted effect of over 45% in size; also: potency is read from the fitted curve at half-maximal effect).
The nature of assay [6]: qHTS assay to identify small molecule antagonists of the androgen receptor (AR) signaling pathway using the MDA cell line - cell viability counter screen (AID 743041; also: nearly all actives have a fitted effect of over 45% in size). The method, boiled down:
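R1881-driven MDA-kb2 AR-luc cells, 3,000/well, were dosed with library compounds for 16 h; cell health came from CellTiter-Fluor fluorescence in the reporter wells.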

The nature of assay [7]: qHTS assay to identify small molecule antagonists of the thyroid receptor (TR) signaling pathway - cell viability counter screen (AID 743064). Also: nearly all actives have a fitted effect of over 50% in size. Also: potency is read from the fitted curve at half-maximal effect. A digest of the protocol: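 Viability of T3-stimulated (1 nM final) GH3.TRE-Luc cells is measured by CellTiter-Fluor fluorescence after 23.5 h compound exposure at 37 °C plus 30 min reagent incubation.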
A short description of assay [8]: qHTS assay to identify small molecule antagonists of the thyroid receptor (TR) signaling pathway (AID 743065). Also: nearly all actives have a fitted effect of over 55% in size. Also: potency is read from the fitted curve at half-maximal effect. A digest of the protocol:
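Antagonism measured as loss of luciferase signal in GH3 cells stably carrying a TRE-luciferase reporter, co-treated with compound and T3 (1 nM final) for 23.5 h at 37 C. Viability was read in the same well by CellTiter-Fluor.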

The subject of assay [9] is thyroid hormone receptor (rat, GH3 cells). In words: qHTS assay to identify small molecule agonists of the thyroid receptor (TR) signaling pathway (AID 743066; calls by dose curve; also: potency is read from the fitted curve at half-maximal effect).
Assay [10] in a line: qHTS assay to identify small molecule antagonists of the estrogen receptor alpha (ER-alpha) signaling pathway - cell viability counter screen (AID 743074; calls by dose curve;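 also: HEK293 cells carrying ER-alpha-UAS-bla reporter stimulated with 17beta-estradiol; nearly all actives have a fitted effect of over 45% in size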; also: potency is read from the fitted curve at half-maximal effect).
Assay [11] addresses Estrogen receptor (Homo sapiens) (UniProt P03372). In words: qHTS assay to identify small molecule agonists of the estrogen receptor alpha (ER-alpha) signaling pathway (AID 743075; calls by dose curve; also: potency is read from the fitted curve at half-maximal effect).
Assay [12] shares this target. The assay can be described thus: qHTS assay to identify small molecule agonists of the estrogen receptor alpha (ER-alpha) signaling pathway using the BG1 cell line (AID 743079). Also: nearly all actives have a fitted effect of over 20% in size. Also: potency is read from the fitted curve at half-maximal effect.
Assay [13] can be described thus: qHTS assay to identify small molecule antagonists of the estrogen receptor alpha (ER-alpha) signaling pathway using the BG1 cell line (AID 743080; calls by dose curve;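 also: BG1 cells stimulated with 17beta-estradiol alongside compound; nearly all actives have a fitted effect of over 25% in size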; also: potency is read from the fitted curve at half-maximal effect). A digest of the protocol:
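Luciferase inhibition measured with ONE-Glo after 30 min at RT in BG1Luc4E2 cells given test compounds and 17beta-estradiol for 21.5 h at 37 C; CellTiter-Fluor viability read in the same wells beforehand.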

Assay [14] in a line: qHTS assay to identify small molecule antagonists of the estrogen receptor alpha (ER-alpha) signaling pathway using the BG1 cell line - cell viability counter screen (AID 743081).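 Also: compound given together with 17beta-estradiol as the ER stimulus; series mostly up to about 70 µM; nearly all actives have a fitted effect of over 45% in size.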
Assay [15] concerns the target Aromatase (Homo sapiens) (UniProt P11511). In words: qHTS assay to identify aromatase inhibitors (AID 743083). Also: nearly all actives have a fitted effect of over 55% in size. Also: potency is read from the fitted curve at half-maximal effect.
Assay [16] concerns the target Estrogen receptor (Homo sapiens) (UniProt P03372). In words: qHTS assay to identify small molecule antagonists of the estrogen receptor alpha (ER-alpha) signaling pathway (AID 743069; active = well fitted curve in the direction sought with a large enough effect in the signal ratio in the repeat runs, not every such curve was filed as active; inconclusive = weak or mixed curves, or effect the other way; inactive = no such curve, though single readings can be large or run the other way; the % refers to the signal ratio). A digest of the protocol: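 Compound effects are measured against 17beta-estradiol stimulation in HEK293 cells with a UAS-controlled beta-lactamase reporter for ER-alpha. Exposure lasts 18 hr at 37C; LiveBLAzer B/G FRET substrate follows for 2 hr at room temperature.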

Values joined by “and” are separate entries in the source; they are usually repeats but may differ in a detail not shown here. Equal values may be shown once. A structure can be active in one record and inactive in another. Active and inactive are the calls of the source. Unless noted, calls follow the shape of the dose curve; as a rule, active = well fitted curve in the direction sought with a large enough effect in the repeat runs; inconclusive = weak or mixed curves; inactive = no such curve, though single readings can be large; an effect the other way counts as inactive or inconclusive.

Sequence of Aromatase (Homo sapiens) (P11511 whole entry, looked up): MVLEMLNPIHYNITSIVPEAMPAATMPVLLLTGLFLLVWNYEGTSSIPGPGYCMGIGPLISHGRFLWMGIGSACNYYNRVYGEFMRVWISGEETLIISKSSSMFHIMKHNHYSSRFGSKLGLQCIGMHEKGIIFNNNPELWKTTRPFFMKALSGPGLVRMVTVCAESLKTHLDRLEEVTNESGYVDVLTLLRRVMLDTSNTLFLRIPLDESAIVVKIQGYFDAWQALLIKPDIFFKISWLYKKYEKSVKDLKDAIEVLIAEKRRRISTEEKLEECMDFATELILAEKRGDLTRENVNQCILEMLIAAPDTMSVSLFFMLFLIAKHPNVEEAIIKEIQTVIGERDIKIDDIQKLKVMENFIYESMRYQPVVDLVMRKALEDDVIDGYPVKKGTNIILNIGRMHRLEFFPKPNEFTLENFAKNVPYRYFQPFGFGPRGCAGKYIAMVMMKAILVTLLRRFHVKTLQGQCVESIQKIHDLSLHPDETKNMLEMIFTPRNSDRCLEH
Sequence of Estrogen receptor (Homo sapiens) (P03372 whole entry, looked up): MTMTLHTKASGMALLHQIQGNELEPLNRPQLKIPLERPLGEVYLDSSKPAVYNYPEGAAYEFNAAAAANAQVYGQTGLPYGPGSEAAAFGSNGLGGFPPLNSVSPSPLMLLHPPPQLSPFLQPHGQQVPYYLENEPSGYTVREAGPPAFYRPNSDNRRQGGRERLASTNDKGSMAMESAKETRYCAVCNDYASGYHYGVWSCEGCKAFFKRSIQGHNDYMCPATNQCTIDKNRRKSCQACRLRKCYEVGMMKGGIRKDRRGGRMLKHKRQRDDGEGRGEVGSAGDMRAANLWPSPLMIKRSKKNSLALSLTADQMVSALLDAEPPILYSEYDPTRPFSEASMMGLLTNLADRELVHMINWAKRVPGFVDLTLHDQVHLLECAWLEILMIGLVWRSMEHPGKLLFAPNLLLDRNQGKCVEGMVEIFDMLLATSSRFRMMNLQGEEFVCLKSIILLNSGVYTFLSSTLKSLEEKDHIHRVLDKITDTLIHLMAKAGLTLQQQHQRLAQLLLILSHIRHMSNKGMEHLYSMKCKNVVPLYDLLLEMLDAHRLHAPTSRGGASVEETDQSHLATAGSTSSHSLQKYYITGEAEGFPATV

For `CCCCC(CC)COC(=O)Cl` (stereo unspecified), the Potency result in assay [1], in assay [2], in assay [3], in assay [4], in assay [5] and in assay [6] was “inactive” in each case. For the same compound, the Potency result in [7], in assay [8], in assay [9], in assay [10], in assay [11] and in assay [12] was “inactive” in each case. Besides, the Potency entry in [13], in [14] and in assay [15] was “inactive” throughout.

As to `O=C(Nc1ccc(Br)cc1)c1cc(Br)cc(Br)c1O`, the Potency in assay [1] was 3.45 µM (active) and 2.19 µM (active); in assay [2], 21.7 µM (active); in assay [3] it was “inactive and 19.3 µM (active)”; in assay [4] it was “inactive and 19.3 µM (active)”; in assay [5], “inactive and 24.5 µM (active) and 9.77 µM (active)”; in assay [7], 16.8 µM (active) and 5.43 µM (active) and 4.33 µM (active). The Potency is 8.41 µM (active) and 2.16 µM (active) and 1.93 µM (active) in [8]; 6.01 µM (active) and 4.35 µM (active) and 2.19 µM (active) in assay [10]; 15.4 µM (active) in assay [13]; “inactive and 13.7 µM (active)” in [15]. Moreover, the Potency entry in [6], in assay [9], in assay [11] and in assay [14] was “inactive” each time.

As to `NNC(=S)NN`, the Potency result in [1], in [5], in [6], in [7], in assay [8] and in assay [16] was “inactive” throughout. Further, the Potency result in assay [10], in assay [11], in [12], in assay [13], in [14] and in assay [15] was “inactive” throughout. Besides, the Potency in [2] is 61.1 µM (active); in assay [3] it was 54.5 µM (active); in assay [4], 43.3 µM (active); in [9], “inactive and 61.1 µM (active)”.

Take `Oc1cc(Cl)c(Cl)cc1Cl`: the Potency entry in assay [1], in [2], in assay [5], in assay [6], in [7] and in assay [8] was “inactive” in each case. The Potency result in [9], in assay [10], in [14] and in assay [15] was “inactive” throughout. For the same compound, the Potency result is “inactive and 68.6 µM (active)” in assay [3]; “inactive and 61.1 µM (active)” in [4].

As to `Cc1cccc(N)c1N`, the Potency entry in assay [1], in [5], in assay [6], in [7], in assay [8] and in [9] was “inactive” in each case. The Potency result in [10], in assay [14] and in [15] was “inactive” each time. Further, the Potency result was “inactive and 19.3 µM (active)” in [2]; 19.3 µM (active) in assay [3]; 21.7 µM (active) in assay [4].

Regarding `CCC(C)c1ccc(O)cc1` (stereo unspecified), the Potency entry in assay [1], in assay [2], in [5], in assay [6], in [7] and in assay [8] was “inactive” throughout. The Potency result in assay [9], in [10] and in assay [14] was “inactive” throughout. The Potency result was “inactive and 61.1 µM (active)” in [3]; “inactive and 43.3 µM (active)” in [4].

Take `CCC(C)(C)c1ccc(O)cc1`: the Potency entry in [1], in assay [5], in [6], in assay [7], in assay [8] and in assay [9] was “inactive” each time. Further, the Potency entry in [16], in assay [10], in assay [13], in [14] and in assay [15] was “inactive” throughout. Besides, the Potency entry in assay [2] was “inactive and 54.5 µM (active)”; in assay [3], “inactive and 61.8 µM (active) and 30.6 µM (active)”; in assay [4] it was “inactive and 54.5 µM (active)”; in assay [11], “inactive and 15.7 µM [inconclusive] (active) and 55 µM [activator] (active)”; in [12], 17.4 µM (active) and 24.3 µM (active).
